Common to all, as to assay: DAPPL (digital affinity profiling via proximity ligation, sequencing); 10 mM Tris-HCl pH 7.5, 50 mM NaCl, 1 mM DTT, 4% glycerol, room temperature, 30 min; GST-TFs on glutathione beads, 16-mer random dsDNA library, 0.1% formaldehyde crosslink after washing; high values mean tight binding
For one assay, the target named is T1, FLI1 (Homo sapiens, UniProt Q01543 1-452).
T1 sequence: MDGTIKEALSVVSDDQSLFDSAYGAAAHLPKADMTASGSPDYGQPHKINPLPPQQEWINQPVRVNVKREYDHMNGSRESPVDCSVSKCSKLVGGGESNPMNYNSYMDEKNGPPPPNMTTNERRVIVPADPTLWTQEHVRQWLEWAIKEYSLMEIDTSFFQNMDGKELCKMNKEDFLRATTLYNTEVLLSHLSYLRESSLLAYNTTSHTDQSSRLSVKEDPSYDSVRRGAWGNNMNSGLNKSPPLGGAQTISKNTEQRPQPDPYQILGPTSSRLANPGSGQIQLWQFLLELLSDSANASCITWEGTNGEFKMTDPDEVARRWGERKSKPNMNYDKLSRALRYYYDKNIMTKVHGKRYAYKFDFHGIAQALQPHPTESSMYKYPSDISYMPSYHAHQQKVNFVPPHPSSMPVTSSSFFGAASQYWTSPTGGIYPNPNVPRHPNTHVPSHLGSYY
Conditions: protein: recombinant; tags: N-terminal GST; dsDNA, one strand shown. The essentials:
(§1)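 Binding signal is given per hexamer as its read frequency for a factor divided by its frequency in the tag-only sample. GST-fused human transcription factors were expressed in yeast, captured on glutathione beads, barcoded with DNA and pooled with that sample, then incubated with 200 nmole of a 16-mer random double-stranded DNA library in Tris/NaCl/DTT/glycerol buffer for 30 min at room temperature. The pools were then washed, crosslinked, proximity-ligated, amplified by PCR and sequenced on an Illumina NextSeq500.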

A further assay concerns the target T2, ELK1 (Homo sapiens, UniProt P19419 1-428).
T2 sequence: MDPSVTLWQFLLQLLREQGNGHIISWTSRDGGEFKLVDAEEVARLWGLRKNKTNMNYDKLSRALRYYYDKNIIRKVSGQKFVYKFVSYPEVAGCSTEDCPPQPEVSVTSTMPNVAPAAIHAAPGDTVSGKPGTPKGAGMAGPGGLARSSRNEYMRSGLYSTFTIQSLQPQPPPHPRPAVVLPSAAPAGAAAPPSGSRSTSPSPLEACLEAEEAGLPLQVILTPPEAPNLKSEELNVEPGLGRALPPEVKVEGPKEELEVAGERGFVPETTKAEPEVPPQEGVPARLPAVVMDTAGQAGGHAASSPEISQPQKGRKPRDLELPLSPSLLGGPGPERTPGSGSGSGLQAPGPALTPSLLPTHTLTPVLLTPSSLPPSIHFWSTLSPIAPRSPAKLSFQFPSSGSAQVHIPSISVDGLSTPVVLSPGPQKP
As to conditions: protein: recombinant; tags: N-terminal GST; dsDNA, one strand shown. The essentials: as §1

For a further assay, the target named is T3, GABPA (Homo sapiens, UniProt Q06546 1-454).
T3 sequence: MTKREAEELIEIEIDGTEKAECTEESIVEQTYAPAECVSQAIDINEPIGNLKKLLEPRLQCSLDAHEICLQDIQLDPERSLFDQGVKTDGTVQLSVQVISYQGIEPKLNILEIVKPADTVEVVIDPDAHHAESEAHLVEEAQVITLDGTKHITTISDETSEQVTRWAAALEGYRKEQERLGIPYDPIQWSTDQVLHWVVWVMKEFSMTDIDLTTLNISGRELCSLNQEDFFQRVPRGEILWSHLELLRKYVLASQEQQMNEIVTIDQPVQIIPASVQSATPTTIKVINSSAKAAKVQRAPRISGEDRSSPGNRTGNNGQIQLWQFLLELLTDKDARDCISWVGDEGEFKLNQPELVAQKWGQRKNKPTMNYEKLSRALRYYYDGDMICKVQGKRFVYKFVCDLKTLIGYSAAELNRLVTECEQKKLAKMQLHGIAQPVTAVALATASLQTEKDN
As to conditions: protein: recombinant; tags: N-terminal GST; dsDNA, one strand shown. The essentials: as §1

The next assay concerns the target T4, ERG (Homo sapiens, UniProt P11308 1-479).
T4 sequence: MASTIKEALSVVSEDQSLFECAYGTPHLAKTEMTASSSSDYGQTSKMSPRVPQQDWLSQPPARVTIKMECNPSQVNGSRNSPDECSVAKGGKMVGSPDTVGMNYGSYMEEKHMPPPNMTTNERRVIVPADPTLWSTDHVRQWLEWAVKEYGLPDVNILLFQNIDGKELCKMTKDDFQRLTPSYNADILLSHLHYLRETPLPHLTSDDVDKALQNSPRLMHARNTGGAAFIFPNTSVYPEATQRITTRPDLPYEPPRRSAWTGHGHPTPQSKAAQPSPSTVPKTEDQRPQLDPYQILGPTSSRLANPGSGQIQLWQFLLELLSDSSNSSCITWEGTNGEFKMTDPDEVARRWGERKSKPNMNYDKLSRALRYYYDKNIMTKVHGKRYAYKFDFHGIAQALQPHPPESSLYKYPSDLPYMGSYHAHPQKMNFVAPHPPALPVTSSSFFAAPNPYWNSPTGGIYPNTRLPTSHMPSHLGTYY
Conditions: protein: recombinant; tags: N-terminal GST; dsDNA, one strand shown. The essentials: as §1

The target in a further assay is ELF1 (Homo sapiens, UniProt P32519 1-619). Conditions: protein: recombinant; tags: N-terminal GST; dsDNA, one strand shown. The essentials:
as §1

For a further assay, the target named is SPI1 (Homo sapiens, UniProt P17947 1-270). As to conditions: protein: recombinant; tags: N-terminal GST; dsDNA, one strand shown. The essentials: as §1
For a further assay, the target named is T5, ELK3 (Homo sapiens, UniProt P41970 1-407).
T5 sequence: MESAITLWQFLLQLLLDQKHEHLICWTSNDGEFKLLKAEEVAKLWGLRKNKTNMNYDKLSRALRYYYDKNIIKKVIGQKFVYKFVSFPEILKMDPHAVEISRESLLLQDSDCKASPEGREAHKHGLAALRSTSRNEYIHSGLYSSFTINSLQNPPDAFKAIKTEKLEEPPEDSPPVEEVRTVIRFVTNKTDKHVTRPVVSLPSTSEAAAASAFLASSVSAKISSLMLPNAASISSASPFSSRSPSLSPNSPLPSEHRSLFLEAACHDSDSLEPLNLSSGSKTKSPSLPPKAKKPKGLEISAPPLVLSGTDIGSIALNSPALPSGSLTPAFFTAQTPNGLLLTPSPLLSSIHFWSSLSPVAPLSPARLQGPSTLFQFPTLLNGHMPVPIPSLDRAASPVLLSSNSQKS
As to conditions: protein: recombinant; tags: N-terminal GST; dsDNA, one strand shown. The essentials:
as §1

Another assay addresses ETV5 (Homo sapiens, UniProt P41161 1-510). As to conditions: protein: recombinant; tags: N-terminal GST; dsDNA, one strand shown. The essentials: as §1
A further assay has as its target HSF1 (Homo sapiens, UniProt Q00613 1-529). As to conditions: protein: recombinant; tags: N-terminal GST; chain copies: 3; dsDNA, one strand shown. The essentials:
as §1

The next assay deals with ELF4 (Homo sapiens, UniProt Q99607 1-663). Conditions: protein: recombinant; tags: N-terminal GST; dsDNA, one strand shown. The essentials: as §1
In another assay the target is T6, ELK4 (Homo sapiens, UniProt P28324-2 1-405).
T6 sequence: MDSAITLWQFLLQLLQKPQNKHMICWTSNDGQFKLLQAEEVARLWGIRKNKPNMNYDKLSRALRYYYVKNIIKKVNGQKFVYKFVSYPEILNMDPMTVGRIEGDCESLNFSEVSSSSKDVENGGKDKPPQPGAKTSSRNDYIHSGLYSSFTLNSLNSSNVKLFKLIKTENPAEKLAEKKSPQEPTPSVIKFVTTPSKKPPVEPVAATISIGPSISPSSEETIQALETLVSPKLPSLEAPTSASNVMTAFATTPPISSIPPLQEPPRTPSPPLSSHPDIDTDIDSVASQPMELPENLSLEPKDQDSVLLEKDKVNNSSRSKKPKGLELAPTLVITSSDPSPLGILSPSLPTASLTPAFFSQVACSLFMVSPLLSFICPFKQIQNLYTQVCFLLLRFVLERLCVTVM
Conditions: protein: recombinant; tags: N-terminal GST; dsDNA, one strand shown. The essentials:
as §1

The target of another assay is T7, ETV2 (Homo sapiens, UniProt O00321 1-342).
T7 sequence: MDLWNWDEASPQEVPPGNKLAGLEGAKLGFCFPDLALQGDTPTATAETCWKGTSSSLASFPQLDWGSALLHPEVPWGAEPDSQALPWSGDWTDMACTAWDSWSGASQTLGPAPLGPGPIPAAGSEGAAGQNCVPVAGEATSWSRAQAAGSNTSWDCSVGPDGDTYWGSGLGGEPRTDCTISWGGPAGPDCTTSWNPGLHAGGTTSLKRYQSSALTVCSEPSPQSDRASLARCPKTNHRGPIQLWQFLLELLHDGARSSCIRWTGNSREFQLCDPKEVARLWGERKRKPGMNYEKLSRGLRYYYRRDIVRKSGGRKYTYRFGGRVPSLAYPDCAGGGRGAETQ
Conditions: protein: recombinant; tags: N-terminal GST; dsDNA, one strand shown. The essentials: as §1

For another assay, the target named is CRX (Homo sapiens, UniProt O43186 1-299). Conditions: protein: recombinant; tags: N-terminal GST; dsDNA, one strand shown. The essentials: as §1
For the next assay, the target named is ETV1 (Homo sapiens, UniProt P50549 1-477). As to conditions: protein: recombinant; tags: N-terminal GST; dsDNA, one strand shown. The essentials:
as §1

In the next assay the target is T8, EHF (Homo sapiens, UniProt Q9NZC4 1-300).
T8 sequence: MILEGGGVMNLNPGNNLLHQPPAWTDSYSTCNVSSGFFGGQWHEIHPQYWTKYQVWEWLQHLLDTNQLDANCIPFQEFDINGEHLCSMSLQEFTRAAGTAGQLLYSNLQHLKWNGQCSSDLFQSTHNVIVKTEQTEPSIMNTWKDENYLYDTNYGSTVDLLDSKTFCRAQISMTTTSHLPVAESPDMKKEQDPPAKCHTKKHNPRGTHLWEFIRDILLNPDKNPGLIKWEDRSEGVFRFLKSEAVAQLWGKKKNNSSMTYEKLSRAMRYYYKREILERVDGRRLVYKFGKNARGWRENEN
Conditions: protein: recombinant; tags: N-terminal GST; dsDNA, one strand shown. The essentials:
as §1

A further assay deals with SPIB (Homo sapiens, UniProt Q01892 1-262). Conditions: protein: recombinant; tags: N-terminal GST; dsDNA, one strand shown. The essentials:
as §1

The target in a further assay is T9, FEV (Homo sapiens, UniProt Q99581 1-238).
T9 sequence: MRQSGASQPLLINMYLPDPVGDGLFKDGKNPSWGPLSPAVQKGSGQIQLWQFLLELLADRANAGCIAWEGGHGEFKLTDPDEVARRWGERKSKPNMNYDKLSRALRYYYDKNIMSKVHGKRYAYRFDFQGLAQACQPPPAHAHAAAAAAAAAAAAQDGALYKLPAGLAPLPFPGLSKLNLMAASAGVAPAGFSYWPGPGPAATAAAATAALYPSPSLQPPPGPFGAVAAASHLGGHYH
Conditions: protein: recombinant; tags: N-terminal GST; dsDNA, one strand shown. The essentials:
as §1

ETV1, sequence (P50549 whole entry): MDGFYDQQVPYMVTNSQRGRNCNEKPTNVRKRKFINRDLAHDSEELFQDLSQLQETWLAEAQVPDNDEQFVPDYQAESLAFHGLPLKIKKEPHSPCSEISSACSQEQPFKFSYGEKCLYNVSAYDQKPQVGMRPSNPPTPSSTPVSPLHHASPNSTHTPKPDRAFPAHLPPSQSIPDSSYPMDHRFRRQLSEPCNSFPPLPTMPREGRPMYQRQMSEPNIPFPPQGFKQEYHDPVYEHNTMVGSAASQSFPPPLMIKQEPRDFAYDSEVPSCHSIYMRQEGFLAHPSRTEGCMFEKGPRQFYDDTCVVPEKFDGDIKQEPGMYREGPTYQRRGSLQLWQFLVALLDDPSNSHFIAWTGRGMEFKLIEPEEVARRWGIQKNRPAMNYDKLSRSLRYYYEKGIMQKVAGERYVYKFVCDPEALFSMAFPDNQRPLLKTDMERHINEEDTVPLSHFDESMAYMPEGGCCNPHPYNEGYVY
HSF1, sequence (Q00613 whole entry): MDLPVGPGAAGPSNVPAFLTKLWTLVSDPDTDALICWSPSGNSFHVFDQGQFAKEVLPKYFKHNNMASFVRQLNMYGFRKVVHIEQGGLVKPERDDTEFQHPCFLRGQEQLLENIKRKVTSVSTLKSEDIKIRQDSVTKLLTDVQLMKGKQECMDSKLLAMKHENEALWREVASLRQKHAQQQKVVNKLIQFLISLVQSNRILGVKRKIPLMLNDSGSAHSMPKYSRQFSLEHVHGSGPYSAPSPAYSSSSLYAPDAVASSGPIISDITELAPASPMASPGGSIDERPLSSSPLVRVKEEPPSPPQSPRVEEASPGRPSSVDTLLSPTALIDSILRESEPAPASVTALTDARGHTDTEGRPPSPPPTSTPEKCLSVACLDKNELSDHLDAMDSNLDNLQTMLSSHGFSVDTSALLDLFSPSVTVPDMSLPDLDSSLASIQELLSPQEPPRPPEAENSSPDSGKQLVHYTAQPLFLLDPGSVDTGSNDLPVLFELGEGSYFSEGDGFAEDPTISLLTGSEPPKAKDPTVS
CRX, sequence (O43186 whole entry): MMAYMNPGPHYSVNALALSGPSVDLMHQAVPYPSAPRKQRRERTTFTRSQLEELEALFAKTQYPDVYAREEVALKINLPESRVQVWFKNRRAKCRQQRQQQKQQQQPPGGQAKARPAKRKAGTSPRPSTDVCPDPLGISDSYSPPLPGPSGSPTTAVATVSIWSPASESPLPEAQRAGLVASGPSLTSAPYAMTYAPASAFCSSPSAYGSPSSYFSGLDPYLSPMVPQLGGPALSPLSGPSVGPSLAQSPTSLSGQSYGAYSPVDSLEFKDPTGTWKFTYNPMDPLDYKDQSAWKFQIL
ETV5, sequence (P41161 whole entry): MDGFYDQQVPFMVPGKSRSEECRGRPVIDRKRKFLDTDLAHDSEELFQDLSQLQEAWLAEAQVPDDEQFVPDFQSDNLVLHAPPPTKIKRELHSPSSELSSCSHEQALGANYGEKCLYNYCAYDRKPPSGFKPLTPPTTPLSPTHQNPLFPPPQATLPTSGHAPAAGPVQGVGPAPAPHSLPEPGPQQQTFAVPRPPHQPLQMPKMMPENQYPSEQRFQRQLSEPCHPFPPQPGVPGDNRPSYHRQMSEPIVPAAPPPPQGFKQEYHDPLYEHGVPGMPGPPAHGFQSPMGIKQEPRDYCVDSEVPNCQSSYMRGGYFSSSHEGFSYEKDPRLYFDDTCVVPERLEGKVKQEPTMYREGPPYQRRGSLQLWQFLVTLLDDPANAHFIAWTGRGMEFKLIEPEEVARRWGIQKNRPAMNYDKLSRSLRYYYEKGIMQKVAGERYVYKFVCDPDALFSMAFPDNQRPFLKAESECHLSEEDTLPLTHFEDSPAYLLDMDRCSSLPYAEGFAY
ELF4, sequence (Q99607 whole entry): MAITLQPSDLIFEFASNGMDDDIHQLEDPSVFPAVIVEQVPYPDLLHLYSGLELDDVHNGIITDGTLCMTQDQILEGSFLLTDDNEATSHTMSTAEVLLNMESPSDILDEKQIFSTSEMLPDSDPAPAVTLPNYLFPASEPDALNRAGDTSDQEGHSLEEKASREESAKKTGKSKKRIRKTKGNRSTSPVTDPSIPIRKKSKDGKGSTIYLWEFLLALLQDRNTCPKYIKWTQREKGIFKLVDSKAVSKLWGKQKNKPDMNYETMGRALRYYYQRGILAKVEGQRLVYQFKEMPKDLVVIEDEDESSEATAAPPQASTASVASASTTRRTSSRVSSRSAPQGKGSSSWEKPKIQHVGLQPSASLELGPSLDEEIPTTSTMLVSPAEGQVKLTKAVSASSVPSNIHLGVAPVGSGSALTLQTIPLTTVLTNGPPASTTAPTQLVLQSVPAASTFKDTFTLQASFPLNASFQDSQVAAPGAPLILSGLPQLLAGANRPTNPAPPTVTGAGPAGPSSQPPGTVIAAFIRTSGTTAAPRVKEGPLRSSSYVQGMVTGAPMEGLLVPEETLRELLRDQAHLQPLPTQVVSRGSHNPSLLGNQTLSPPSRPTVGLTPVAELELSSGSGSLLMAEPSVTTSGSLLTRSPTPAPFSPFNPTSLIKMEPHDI
ELF1, sequence (P32519 whole entry): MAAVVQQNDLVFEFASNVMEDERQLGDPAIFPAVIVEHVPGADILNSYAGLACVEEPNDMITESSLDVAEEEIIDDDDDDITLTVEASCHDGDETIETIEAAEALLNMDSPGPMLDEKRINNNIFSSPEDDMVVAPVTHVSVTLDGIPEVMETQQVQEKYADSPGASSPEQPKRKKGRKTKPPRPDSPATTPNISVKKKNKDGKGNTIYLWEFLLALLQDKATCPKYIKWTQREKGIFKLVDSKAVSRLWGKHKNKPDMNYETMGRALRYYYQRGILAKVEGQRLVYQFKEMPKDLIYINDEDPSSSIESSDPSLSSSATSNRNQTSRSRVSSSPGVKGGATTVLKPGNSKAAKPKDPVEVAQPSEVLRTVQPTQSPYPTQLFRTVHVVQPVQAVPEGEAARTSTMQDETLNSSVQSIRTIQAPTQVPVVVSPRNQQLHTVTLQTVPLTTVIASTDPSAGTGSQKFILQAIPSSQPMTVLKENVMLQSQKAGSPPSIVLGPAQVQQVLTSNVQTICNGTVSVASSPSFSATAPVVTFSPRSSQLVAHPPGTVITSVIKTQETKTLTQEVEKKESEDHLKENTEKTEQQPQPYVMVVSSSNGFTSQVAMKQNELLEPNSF
SPIB, sequence (Q01892 whole entry): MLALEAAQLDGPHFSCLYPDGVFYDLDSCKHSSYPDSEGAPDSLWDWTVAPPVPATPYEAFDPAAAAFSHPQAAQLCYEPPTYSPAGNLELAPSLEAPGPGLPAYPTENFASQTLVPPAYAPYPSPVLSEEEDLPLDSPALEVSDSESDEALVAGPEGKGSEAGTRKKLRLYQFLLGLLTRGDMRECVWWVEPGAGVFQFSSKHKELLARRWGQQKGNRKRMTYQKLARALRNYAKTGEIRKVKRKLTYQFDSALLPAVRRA

On to TATCAA, for which the binding signal was 1.1 fold enrichment (6-mer frequency, TF over GST control) in the assay with FLI1; 1.06 fold enrichment (6-mer frequency, TF over GST control) with ELK1; 1.13 fold enrichment (6-mer frequency, TF over GST control) with GABPA; 1.03 fold enrichment (6-mer frequency, TF over GST control) with ERG; 1.02 fold enrichment (6-mer frequency, TF over GST control) with ELF1; 1.02 fold enrichment (6-mer frequency, TF over GST control) with SPI1. Further, the binding signal in the assay with ELK3 was 1.02 fold enrichment (6-mer frequency, TF over GST control); in the assay with ETV5 it was 1.03 fold enrichment (6-mer frequency, TF over GST control); in the assay with HSF1, 1.01 fold enrichment (6-mer frequency, TF over GST control); in the assay with ELF4, 1.03 fold enrichment (6-mer frequency, TF over GST control); with ELK4, 1.09 fold enrichment (6-mer frequency, TF over GST control); with ETV2, 1.11 fold enrichment (6-mer frequency, TF over GST control). For the same sequence, the binding signal is 1.21 fold enrichment (6-mer frequency, TF over GST control) with CRX and 1.01 fold enrichment (6-mer frequency, TF over GST control) in the assay with ETV1.

Regarding GGTATA, the binding signal is 1.04 fold enrichment (6-mer frequency, TF over GST control) with FLI1; 1.16 fold enrichment (6-mer frequency, TF over GST control) with ELK1; 1.02 fold enrichment (6-mer frequency, TF over GST control) with GABPA; 1.05 fold enrichment (6-mer frequency, TF over GST control) in the assay with ERG; 1.09 fold enrichment (6-mer frequency, TF over GST control) in the assay with ELF1; 1.11 fold enrichment (6-mer frequency, TF over GST control) in the assay with EHF. In addition, the binding signal in the assay with SPI1 is 1.07 fold enrichment (6-mer frequency, TF over GST control); in the assay with SPIB, 1.06 fold enrichment (6-mer frequency, TF over GST control); with FEV, 1.08 fold enrichment (6-mer frequency, TF over GST control); with ETV5 it was 1.1 fold enrichment (6-mer frequency, TF over GST control); with HSF1 it was 1.08 fold enrichment (6-mer frequency, TF over GST control); with ELF4 it was 1.08 fold enrichment (6-mer frequency, TF over GST control). Moreover, the binding signal with ELK4 was 1.1 fold enrichment (6-mer frequency, TF over GST control); with ETV2 it was 1.05 fold enrichment (6-mer frequency, TF over GST control); with CRX it was 1.02 fold enrichment (6-mer frequency, TF over GST control); with ETV1, 1.11 fold enrichment (6-mer frequency, TF over GST control).
